Source: PubChem BioAssay (National Center for Advancing Translational Sciences (NCATS))
Sampled rows, rich in hits. Any-hit rate of the full collection: about 12%.
JMJD2A Tudor = blocks the human JMJD2A Tudor domain; O75164; AlphaScreen JMJD2A-Tudor / H3K4me3 peptide binding; Potency, µM (doses to about 114 µM), usual class: inhibitors; 4.4% of 390,000 active; AID 504339; also: nearly all actives have a fitted effect of over 50% in size
Target sequence (O75164 whole entry, looked up, the tested form may be a part): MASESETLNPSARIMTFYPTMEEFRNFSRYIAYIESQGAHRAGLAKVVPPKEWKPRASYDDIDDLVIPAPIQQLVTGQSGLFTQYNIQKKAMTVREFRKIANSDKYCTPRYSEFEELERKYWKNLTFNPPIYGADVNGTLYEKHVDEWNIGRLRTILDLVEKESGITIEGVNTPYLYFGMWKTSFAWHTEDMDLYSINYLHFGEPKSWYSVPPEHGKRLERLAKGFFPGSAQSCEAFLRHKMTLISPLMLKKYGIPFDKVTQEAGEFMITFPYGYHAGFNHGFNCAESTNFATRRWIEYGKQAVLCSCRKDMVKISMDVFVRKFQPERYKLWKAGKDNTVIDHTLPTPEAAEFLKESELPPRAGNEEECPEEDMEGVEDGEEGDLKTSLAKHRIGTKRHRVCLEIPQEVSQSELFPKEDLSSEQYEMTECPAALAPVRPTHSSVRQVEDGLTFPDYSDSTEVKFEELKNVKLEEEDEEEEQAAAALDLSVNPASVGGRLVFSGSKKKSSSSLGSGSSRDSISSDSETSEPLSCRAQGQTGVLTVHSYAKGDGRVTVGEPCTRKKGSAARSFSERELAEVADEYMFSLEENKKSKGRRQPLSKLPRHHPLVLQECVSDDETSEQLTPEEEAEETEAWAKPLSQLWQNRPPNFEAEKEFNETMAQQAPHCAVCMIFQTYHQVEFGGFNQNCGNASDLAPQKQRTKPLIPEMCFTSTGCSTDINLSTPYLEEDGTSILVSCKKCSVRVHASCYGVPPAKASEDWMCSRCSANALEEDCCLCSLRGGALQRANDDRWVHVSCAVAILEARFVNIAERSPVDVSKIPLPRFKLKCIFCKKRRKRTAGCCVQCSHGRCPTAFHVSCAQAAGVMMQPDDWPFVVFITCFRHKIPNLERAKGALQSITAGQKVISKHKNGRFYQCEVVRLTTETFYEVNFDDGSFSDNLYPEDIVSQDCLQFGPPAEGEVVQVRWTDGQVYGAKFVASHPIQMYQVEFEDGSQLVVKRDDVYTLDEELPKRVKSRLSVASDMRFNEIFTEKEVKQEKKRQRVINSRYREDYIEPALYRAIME
BAZ2B inh = blocks human BAZ2B; Q9UIF8; AlphaScreen BAZ2B-H3K14Ac peptide displacement; Potency, µM (doses to about 114 µM), hits mostly inhibitors; 4.4% of 360,000 active; AID 504333; also: nearly all actives have a fitted effect of over 60% in size
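AlphaScreen luminescence quantifies BAZ2B engagement of H3K14Ac peptide; the protein and biotinylated peptide are both at 50 nM final, buffer PBS pH 7.4 with 0.01% Tween-20, all steps at room temperature.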
PLK1 PBD block = PLK1 (human) polo-box domain binding inhibition. P53350. Plk1 PBD binding of FITC phosphopeptide, fluorescence polarization. Potency, µM, most hits filed as inhibitors. 2.8% of 360,000 active. AID 720504; also: series mostly up to about 57 µM; nearly all actives have a fitted effect of over 65% in size
HP1b binding inh = inhibitors of HP1-beta chromodomain binding to methylated histone tails. AlphaScreen HP1-beta / biotin-H3K9me3 peptide binding. Potency, µM (series often up to 114 µM), usual class: inhibitors. AID 540317. 0.56% of 390,000 active; also: nearly all actives have a fitted effect of over 70% in size
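Compound inhibition of the preformed complex between 50 nM HP1-beta and 50 nM biotinylated H3K9me3 peptide was read by AlphaScreen. Buffer was PBS pH 7.4 with 0.01% Tween-20. Incubations ran 30 min at room temperature, with 10 ug/mL donor/acceptor beads.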
Sfp PPTase inh = inhibitors of Bacillus subtilis Sfp phosphopantetheinyl transferase; 3.5% of 310,000 active; Biochemical Sfp PPTase activity, qHTS; Potency, µM, usual class: inhibitors; Q9F4F7;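 also: the enzyme is Sfp with the accession as filed and its product quenches rhodamine fluorescence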
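With Hepes-Na pH 7.6 buffer containing 10 mM MgCl2, Sfp (15 nM) modified BHQ-2-YbbR (12.5 uM) using rhodamine-CoA (5 uM). Two reads 30 minutes apart at 525/598 nm yielded each well's rate.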
G9a block = inhibitors of human histone lysine methyltransferase G9a. Q96KQ7. G9a H3K9 monomethylation, AlphaScreen, 2 h. Potency, µM (doses to about 102 µM), hits mostly inhibitors. 8.8% of 350,000 active; also: nearly all actives have a fitted effect of over 75% in size
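G9a (20 nM) preincubated 15 min RT with compounds, then 500 nM biotinylated H3K9 peptide and 20 uM SAM added; 2 h RT reaction. Monomethyl-H3K9 product detected by AlphaScreen with anti-H3K9me1 antibody, streptavidin donor and anti-rabbit IgG acceptor beads.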
A number is an active result; [ ] = another dose, or the depositor's remark. Calls follow the shape of the dose curve; as a rule, active = well fitted curve in the direction sought with a large enough effect; inconclusive = small, poorly fitted or top-dose-only effect, or another doubt; inactive = no such curve, though single readings can be large; an effect the other way counts as inactive or inconclusive.

What do the screens show for `COc1ccc(-c2n[nH]c(=S)o2)c(OC)c1`?
JMJD2A Tudor: 79.4µM; BAZ2B inh: inactive; PLK1 PBD block: inactive; HP1b binding inh: inactive; Sfp PPTase inh: inconclusive; G9a block: inconclusive

How did Cc1ccc(S(=O)(=O)Nc2ccccc2C(=O)N2CCOCC2)cc1 do in these assays?
JMJD2A Tudor: inactive; BAZ2B inh: inactive; PLK1 PBD block: inactive; HP1b binding inh: inactive; Sfp PPTase inh: inactive

How did O=C(COC(=O)c1cccc2ccccc12)Nc1ncc(C(F)(F)F)cc1Cl do in these assays?
JMJD2A Tudor: inactive; BAZ2B inh: inactive; PLK1 PBD block: inactive; HP1b binding inh: inactive; Sfp PPTase inh: inactive; G9a block: inconclusive

How did CCOC(=O)Cc1csc(NC(=O)CSc2nc(-c3ccccc3)c(C#N)c(=O)[nH]2)n1 do in these assays?
JMJD2A Tudor: inactive; BAZ2B inh: inactive; PLK1 PBD block: inactive; HP1b binding inh: inactive; Sfp PPTase inh: inactive; G9a block: inconclusive

How did CCSc1nnc(NC(=O)c2nc(S(=O)(=O)Cc3ccc(F)cc3)ncc2Cl)s1 do in these assays?
JMJD2A Tudor: 2.8µM; BAZ2B inh: inconclusive; PLK1 PBD block: inconclusive; HP1b binding inh: inactive; Sfp PPTase inh: inactive

How did Cc1ccc(Sc2ncccc2C(=O)NCC(c2ccc(F)cc2)N2CCOCC2)cc1C (stereo not given) do in these assays?
JMJD2A Tudor: inconclusive; BAZ2B inh: inactive; PLK1 PBD block: inactive; HP1b binding inh: inactive; G9a block: 0.891µM

How did O=S(=O)(/N=C(\Sc1ccc(Cl)cc1)c1ccccc1)c1ccccc1 do in these assays?
JMJD2A Tudor: inactive; BAZ2B inh: inactive; PLK1 PBD block: 2.7µM; HP1b binding inh: inactive; Sfp PPTase inh: 56µM; G9a block: inactive[12.7 µM]

How did COc1cc(CN2CCN(CCCc3ccccc3)C(CCO)C2)cc(OC)c1O (stereo not given) do in these assays?
JMJD2A Tudor: inactive; BAZ2B inh: inactive; PLK1 PBD block: inactive; HP1b binding inh: inactive; Sfp PPTase inh: inactive; G9a block: 39.8µM

How did COc1ccc(C2CC(c3ccccc3)=NN2C(=O)CSc2nnnn2-c2cccc(C)c2)cc1 (stereo not given) do in these assays?
JMJD2A Tudor: inactive; PLK1 PBD block: inactive; HP1b binding inh: inactive

Results for COc1cc(O)c(NC(C)=O)c2nonc12 ?
JMJD2A Tudor: inactive; BAZ2B inh: inactive; PLK1 PBD block: inactive; HP1b binding inh: inactive; Sfp PPTase inh: 35µM; G9a block: 22µM

How did COc1ccc(-n2c(=O)/c(=C\c3cccs3)s/c2=C(/C#N)C(=O)N2CCN(C)CC2)cc1 do in these assays?
JMJD2A Tudor: inactive; BAZ2B inh: inactive; PLK1 PBD block: inactive; HP1b binding inh: inactive; Sfp PPTase inh: inactive; G9a block: 50.1µM

What do the screens show for `Cc1cccc(OCCNC(=O)CCc2ccccc2)c1`?
JMJD2A Tudor: inactive; PLK1 PBD block: inactive; HP1b binding inh: inactive

What do the screens show for `FC(F)(F)c1ccccc1C1C2=C(Nc3ncnn31)c1ccccc1CCC2` (stereo not given)?
BAZ2B inh: inactive; Sfp PPTase inh: 28µM; G9a block: inconclusive

How did CC(=O)c1cc(NC(=O)c2cccc(C(F)(F)F)c2)c(=O)oc1/C=C/N(C)C do in these assays?
JMJD2A Tudor: inactive; BAZ2B inh: inactive; PLK1 PBD block: inactive; HP1b binding inh: inactive; Sfp PPTase inh: inactive; G9a block: inactive

What do the screens show for `CCOc1cc(CNC(=O)c2cc(-c3ccc(Cl)s3)nc3ccccc23)ccc1OC`?
JMJD2A Tudor: inactive; BAZ2B inh: inactive; HP1b binding inh: inactive; G9a block: inactive

Results for CCCCCCCCNCCS(=O)(=O)NCc1ccc(OC)cc1 ?
JMJD2A Tudor: inactive; PLK1 PBD block: inactive; HP1b binding inh: inactive

Results for Oc1ccc(N=Nc2ccc3c(c2)OCCO3)c2ncccc12 ?
JMJD2A Tudor: inconclusive; BAZ2B inh: inconclusive; PLK1 PBD block: inactive; HP1b binding inh: inactive; Sfp PPTase inh: inactive; G9a block: 11µM

What do the screens show for `Cc1cc(NC2CCCCC2)nc2ccccc12`?
JMJD2A Tudor: inactive; BAZ2B inh: inactive; PLK1 PBD block: inactive; HP1b binding inh: inactive; Sfp PPTase inh: inactive; G9a block: inactive

How did CCOc1ccccc1-n1c(SCC(=O)N2CCOCC2)nnc1-c1ccccn1 do in these assays?
JMJD2A Tudor: inactive; BAZ2B inh: inactive; PLK1 PBD block: inactive; HP1b binding inh: inactive; Sfp PPTase inh: inactive; G9a block: inactive

What do the screens show for `Cc1ccc(-n2c(C)cc(=O)cc2C)c(C)c1`?
JMJD2A Tudor: inactive; BAZ2B inh: inactive; PLK1 PBD block: inactive; HP1b binding inh: inactive; Sfp PPTase inh: inactive; G9a block: inactive

What do the screens show for `COC(=O)C1=NOC2(C=C(Br)C(OC)=C(Br)C2=O)C1` (stereo not given)?
Sfp PPTase inh: 0.79µM

Results for O=C1/C(=C/c2cccs2)NC(=S)N1C1CC1 ?
JMJD2A Tudor: 40µM; BAZ2B inh: inactive; PLK1 PBD block: inactive; HP1b binding inh: inactive; Sfp PPTase inh: inactive; G9a block: 40µM

How did Cc1ccc2c(ccc[n+]2CC(=O)c2ccccc2)c1 do in these assays?
JMJD2A Tudor: inactive; BAZ2B inh: inactive; PLK1 PBD block: inactive; HP1b binding inh: inactive; Sfp PPTase inh: inactive; G9a block: inactive

What do the screens show for `COc1ccc(C(C[N+](=O)[O-])c2c(C)[nH]c3ccccc23)cc1OC` (stereo not given)?
JMJD2A Tudor: inconclusive; BAZ2B inh: inconclusive; PLK1 PBD block: inactive; HP1b binding inh: inactive; Sfp PPTase inh: inactive; G9a block: inactive

Results for Cc1cc(C)c(NC(=O)CCCCCNC2CCCCC2)c(C)c1 ?
JMJD2A Tudor: inconclusive; BAZ2B inh: inactive; PLK1 PBD block: 26.7µM; HP1b binding inh: inactive; Sfp PPTase inh: inactive; G9a block: inactive[12.7 µM]

How did CCCCCCCCCCOC(=O)Cn1c(COc2ccc(Cl)cc2)[n+](C)c2ccccc21 do in these assays?
JMJD2A Tudor: inactive; BAZ2B inh: inactive; PLK1 PBD block: inactive; HP1b binding inh: inactive; Sfp PPTase inh: 25µM; G9a block: inconclusive

What do the screens show for `COc1cc(/C=C/c2nc3ccccc3c(=O)[nH]2)cc(Br)c1O`?
JMJD2A Tudor: inactive; BAZ2B inh: inconclusive; PLK1 PBD block: inactive; HP1b binding inh: inactive; Sfp PPTase inh: inactive; G9a block: inconclusive

Results for COc1ccc(-c2nn3c(-c4ccc(F)cc4)nnc3s2)cc1 ?
JMJD2A Tudor: inactive; BAZ2B inh: inactive; PLK1 PBD block: inactive; HP1b binding inh: inactive; Sfp PPTase inh: inactive; G9a block: 45µM

How did COc1ccc(C2(CNC(C)=O)CCCC2)cc1OC do in these assays?
JMJD2A Tudor: inactive; BAZ2B inh: inactive; PLK1 PBD block: inactive; HP1b binding inh: inactive; Sfp PPTase inh: inactive; G9a block: inactive[0.0925 µM]

How did O=C(C[n+]1cccc2ccccc21)c1ccc([N+](=O)[O-])cc1 do in these assays?
JMJD2A Tudor: 28.2µM; BAZ2B inh: inactive; PLK1 PBD block: inconclusive; HP1b binding inh: inactive; Sfp PPTase inh: inactive; G9a block: inconclusive
